# Data as given in PubChem BioAssay AID2508 (National Center for Advancing Translational Sciences (NCATS), 2010).
# Inconclusive results are not listed. Calls of active or inactive are those of the source. Calls come from the whole dose curve; as a rule, active = well fitted inhibition curve with a large enough effect; inconclusive = small, poorly fitted or top-dose-only effect, or effect the other way; inactive = no such curve, though single readings can be large or run the other way.
# Experiment: Confirmatory Assay for General miRNAs Modulators and/or Inhibitors/Activators of miR-21
# Conditions: HeLa miR-21 FLuc reporter, luminescence, 48 h; series mostly up to 38.3 µM
# Text: MLSCN Grant: 1 R21 NS059478-01 Assay Provider: Qihong Huang, The Wistar Institute NCGC Assay Overview: MicroRNAs (miRNAs) are endogenously encoded small (~20-25 nucleotides), nonprotein-coding RNAs that are involved in post-transcriptional repression of target messenger RNAs (mRNAs) (Le and Hannon, 2004). Estimated to be involved in the regulation of 30% of all protein-coding mRNAs (Filipowicz et al., 2008), miRNAs play a significant role in many biological processes including cellular differentiation and tissue development (Ghildiyal and Zamore, 2009).
# NCGC Assay Protocol Summary: Reagents: HeLa cells stably expressing firefly luciferase (FLuc) under the control of a CMV promoter (upstream) and a miR-21 binding sequence directly downstream of the gene. These cells endogenously express miR-21. Control compounds used were compound C3 (provided by collaborator), N6-phenyladenosine (MP Biomedicals, 0215379625), and DMSO. Assay Summary: 6uL of HeLa miR-21-FLuc cells in assay buffer (DMEM, Invitrogen #21063-029; 10% FBS, HyClone #SH30071.03) were dispensed at 2000cells/well (3.3 x 10^5 cells/mL) into Greiner solid-white TC-treated 1536-well plates using a Multidrop Combi (Thermo Fisher Scientific). Plates were incubated for one hour at 37 degree Celsius, 95% humidity, 5% CO2. These assay plates were then treated with 23nL of compound or DMSO using a Kalypsys pin tool, which allows for delivery of a 24-point titration of each compound to the assay plate, with a final compound concentration ranging from approximately 40uM to 5pM. Assay plates were then incubated for 48 hours. After incubation, plates were allowed to come to RT for one hour prior to delivery of 3uL of 3X luciferase detection reagent. After a 15 minute incubation to allow for cell lysis, luciferase activity was measured using a ViewLux CCD imager (PerkinElmer), with an average exposure time of 2-12 seconds. Keywords: NIH Roadmap, MLPCN, MLSMR, qHTS, miR-21, microRNA, firefly luciferase, FLuc.
row,SMILES,Potency
1,COc1cc(-c2nc3cnccn3c2Nc2ccc(C(C)C)cc2)ccc1O,2.83 µM (active)
2,Cc1ccc(NC(=O)Cn2nnc(-c3nc(-c4ccc(Cl)cc4)no3)c2N)cc1C,inactive
3,COc1ccc(CNc2nc(-c3ccco3)nn2C(=O)CC(C)C)cc1,11.3 µM (active)
4,CC1=C(c2ccc(C)c(C)c2)S(=O)(=O)N=C1N1CCC(C(=O)NCCc2ccc(Cl)cc2)CC1,inactive
5,COc1cccc(-n2nnc(-c3nc(-c4cccs4)no3)c2N)c1,0.895 µM (active)
6,CCc1cccc(-n2nnc(-c3nsc(NC(=O)c4cccs4)n3)c2C)c1,10 µM (active)
7,Cc1ccccc1Nc1nc(N)nc(CN(C)c2ccccc2)n1,11.3 µM (active)
8,O=C(Nc1nnc(S(=O)(=O)N2CCCC2)s1)c1ccc(F)cc1,inactive
9,CC(C)(C)C1CCc2nc(NC(=O)Cc3cn4ccsc4n3)sc2C1 (stereo not given),11.3 µM (active)
10,O=C(CSc1nnc(-c2ccc(C(F)(F)F)cn2)o1)Nc1cccc(Cl)c1,2.25 µM (active)
11,CN(C(=O)CSc1nnc(-c2ccccc2F)o1)C1CCCCC1,14.2 µM (active)
12,Cc1ccc(CNc2nc(-c3ccco3)nn2S(C)(=O)=O)cc1,4 µM (active)
13,O=C(CSc1nnc(-c2ccncc2)o1)Nc1nncs1,inactive
14,Cc1c(-c2nsc(NC(=O)c3cccs3)n2)nnn1-c1ccc(F)cc1,0.565 µM (active)
15,Cc1ccc(-c2nc(NCc3ccco3)n(S(C)(=O)=O)n2)cc1,7.98 µM (active)
16,CC(=O)Nc1nc2c(C)cc(NC(=O)C3CCCCC3)cc2s1,1.79 µM (active)
17,COc1ccc(CNc2n[nH]c(-c3ccco3)n2)cc1OC,inactive
18,Cc1c(-c2nnc(SCC(=O)Nc3ccccc3F)o2)nnn1-c1ccc(F)cc1,3.56 µM (active)
19,COc1ccc(NCc2cccn2-c2nnc(N3CCC(C)CC3)s2)c(OC)c1,3.56 µM (active)
20,Cc1cc(C)cc(NC(=O)CSc2nnc(CNC(=O)c3ccco3)o2)c1,inactive

row,SMILES,Potency
1,COc1ccc(-c2csc(NC(=O)COC(=O)c3ccc(Br)o3)n2)cc1,2.83 µM (active)
2,Cc1cccc(-n2nnc(-c3nc(-c4cccs4)no3)c2N)c1,0.634 µM (active)
3,Cc1nnc(SCc2nc(N)nc(Nc3ccccc3)n2)s1,22.5 µM (active)
4,CCC(=O)n1nc(-c2cccnc2)nc1NCc1ccc(F)cc1,inactive
5,COc1ccccc1NC(=O)c1sc2nc3c(cc2c1N)CN(Cc1ccccc1)CC3,inactive
6,O=S(=O)(c1ccc(F)cc1)n1ccc(-c2cnc(-c3ccccc3)s2)n1,5.65 µM (active)
7,CSc1nsc(SCC(=O)Nc2ccc(F)cc2F)n1,7.98 µM (active)
8,N#Cc1cc2cc3c(cc2nc1SCC(=O)N1CCOCC1)OCO3,1.13 µM (active)
9,Cc1ccc(SCC(=O)Nc2ccc3oc(-c4ccc(F)cc4)nc3c2)cc1,15.9 µM (active)
10,CC(C)COc1ccc(C(=O)Nc2cc(-c3ccccc3)no2)cc1,3.56 µM (active)
11,CCc1ccc2oc(C(=O)Nc3nonc3CC)c(C)c2c1,7.11 µM (active)
12,Cc1ccccc1OCCn1cnc2c(N)ncnc21,inactive
13,Nc1c(-c2nc(-c3ccncc3)no2)nnn1CC(=O)Nc1ccccc1,inactive
14,CS(=O)(=O)n1nc(-c2ccc(Cl)cc2)nc1SCc1ccccc1,5.04 µM (active)
15,Nc1c(-c2nc(-c3cccs3)no2)nnn1-c1cccc(F)c1,0.318 µM (active)
16,NC(=O)c1ccccc1NC(=O)c1ccc(-c2ccc(Br)cc2)o1,2.83 µM (active)
17,O=C(CSc1nnc(-c2ccccn2)o1)Nc1cccc(Cl)c1,2.52 µM (active)
18,CCc1nonc1NC(=O)c1oc2ccccc2c1C,7.98 µM (active)
19,COc1ccc(NC(=O)c2ncn(-c3ccccc3)n2)cc1Cl,12.6 µM (active)
20,Cc1ccc(-c2nsc(SCC(=O)Nc3ccc4c(c3)OCO4)n2)cc1,17.9 µM (active)
